In PubChem BioAssay AID1159580 (chemical genetic matrix, 2015):
Out of some 5,500 compounds screened, about 2,000 (36%) were called active. Another 18% or so got no clear call; they are omitted. No stated cut-off is given here; in the data, active means normalized growth mostly below about 0.91 (no sharp cut-off); inconclusive means no clear call, values can overlap the other calls; inactive means mostly above about 0.92. This is one part of the list.

Test: chemical genetic growth profiling, strain panel (AID 1159580);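 further: tested at 20 µM; growth read once vehicle control cultures reached saturation at 30 °C; 1 = growth at the plate median or of vehicle wells; lower values mean less growth of the strain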
Conditions: growth OD

Measured: normalized growth

Oc1cc(O)c2c(c1)O[C@H](c1ccc(O)c(O)c1)[C@@H](O)C2
inactive: S. cerevisiae deletion strains, locus YJR066W, strain TOR1, hits give low values 0.927 | S. cerevisiae deletion strains, locus YJR075W, strain HOC1, hits give low values 1 | S. cerevisiae deletion strains, locus YKL009W, strain mrt4, hits give low values 0.991 | S. cerevisiae deletion strains, locus YKL068W, hits give low values 0.977 | S. cerevisiae deletion strains, locus YKL085W, strain MDH1 (second series), hits give low values 0.981 | S. cerevisiae deletion strains, locus YKL085W, strain MDH1, hits give low values 0.981 | S. cerevisiae deletion strains, locus YKL160W, strain elf1, hits give low values 1.02 | S. cerevisiae deletion strains, locus YKR001C, strain vps1, hits give low values 1.03 | S. cerevisiae deletion strains, locus YKR026C, strain gcn3, hits give low values 0.973 | S. cerevisiae deletion strains, locus YKR091W, strain srl3, hits give low values 1.01 | S. cerevisiae deletion strains, locus YLL001W, strain dnm1, hits give low values 1.01 | S. cerevisiae deletion strains, locus YLL026W, hits give low values 1 | S. cerevisiae deletion strains, locus YLL041C, strain sdh2, hits give low values 1.01 | S. cerevisiae deletion strains, locus YLR027C, strain aat2, hits give low values 1.02 | S. cerevisiae deletion strains, locus YLR039C, strain RIC1, hits give low values 0.919 | S. cerevisiae deletion strains, locus YLR058C, strain SHM2, hits give low values 0.973 | S. cerevisiae deletion strains, locus YLR102C, strain apc9, hits give low values 0.985 | S. cerevisiae deletion strains, locus YLR113W, strain HOG1, hits give low values 0.987 | S. cerevisiae deletion strains, locus YLR221C, strain rsa3, hits give low values 1.02 | S. cerevisiae deletion strains, locus YLR258W, strain gsy2, hits give low values 1 | S. cerevisiae deletion strains, locus YLR262C, strain YPT6 (second series), hits give low values 1.02 | S. cerevisiae deletion strains, locus YLR262C, strain YPT6, hits give low values 0.945 | S. cerevisiae deletion strains, locus YLR268W, strain sec22, hits give low values 1.02 | S. cerevisiae deletion strains, locus YLR320W, strain mms22, hits give low values 1.01 | S. cerevisiae deletion strains, locus YLR330W, strain CHS5, hits give low values 1 | S. cerevisiae deletion strains, locus YLR342W, strain FKS1 (second series), hits give low values 1.02 | S. cerevisiae deletion strains, locus YLR342W, strain FKS1, hits give low values 1.01 | S. cerevisiae deletion strains, locus YLR357W, strain rsc2, hits give low values 0.987 | S. cerevisiae deletion strains, locus YLR370C, strain arc18, hits give low values 1.01 | S. cerevisiae deletion strains, locus YLR371W, strain rom2, hits give low values 1.01 | S. cerevisiae deletion strains, locus YLR384C, strain iki3, hits give low values 0.997 | S. cerevisiae deletion strains, locus YLR418C, strain cdc73, hits give low values 0.965 | S. cerevisiae deletion strains, locus YML016C, strain PPZ1, hits give low values 0.999 | S. cerevisiae deletion strains, locus YML032C, strain rad52, hits give low values 0.947 | S. cerevisiae deletion strains, locus YML120C, strain ndi1, hits give low values 1.01 | S. cerevisiae deletion strains, locus YML124C, strain tub3, hits give low values 0.985 | S. cerevisiae deletion strains, locus YMR058W, strain fet3, hits give low values 1.02 | S. cerevisiae deletion strains, locus YMR078C, strain ctf18, hits give low values 0.984 | S. cerevisiae deletion strains, locus YMR125W, strain sto1, hits give low values 1.01 | S. cerevisiae deletion strains, locus YMR129W, hits give low values 1.02 | S. cerevisiae deletion strains, locus YMR205C, strain PFK2, hits give low values 1 | S. cerevisiae deletion strains, locus YMR223W, strain ubp8, hits give low values 0.972 | S. cerevisiae deletion strains, locus YMR231W, strain pep5, hits give low values 1 | S. cerevisiae deletion strains, locus YMR263W, strain SAP30, hits give low values 0.993 | S. cerevisiae deletion strains, locus YMR307W, strain GAS1, hits give low values 1.01 | S. cerevisiae deletion strains, locus YNL067W, strain RPL9B, hits give low values 0.983 | S. cerevisiae deletion strains, locus YNL071W, strain lat1, hits give low values 1.02 | S. cerevisiae deletion strains, locus YNL128W, strain TEP1, hits give low values 0.97 | S. cerevisiae deletion strains, locus YNL183C, strain NPR1, hits give low values 0.95 | S. cerevisiae deletion strains, locus YNL209W, strain ssb2, hits give low values 1.01 | S. cerevisiae deletion strains, locus YNL233W, strain BNI4, hits give low values 0.993 | S. cerevisiae deletion strains, locus YNL248C, strain rpa49, hits give low values 1.03 | S. cerevisiae deletion strains, locus YNL250W, strain rad50, hits give low values 0.981 | S. cerevisiae deletion strains, locus YNL271C, strain bni1, hits give low values 0.988 | S. cerevisiae deletion strains, locus YNL298W, strain CLA4, hits give low values 0.969 | S. cerevisiae deletion strains, locus YNL307C, strain MCK1, hits give low values 0.989 | S. cerevisiae deletion strains, locus YNL322C, strain KRE1 (second series), hits give low values 1.01 | S. cerevisiae deletion strains, locus YNL322C, strain KRE1, hits give low values 0.99 | S. cerevisiae deletion strains, locus YNR049C, strain mso1, hits give low values 1 | S. cerevisiae deletion strains, locus YNR052C, strain pop2, hits give low values 0.995 | S. cerevisiae deletion strains, locus YOL012C, strain htz1 1.07 | S. cerevisiae deletion strains, locus YOL147C, strain pex11, hits give low values 0.979 | S. cerevisiae deletion strains, locus YOR001W, strain rrp6, hits give low values 1.02 | S. cerevisiae deletion strains, locus YOR061W, strain CKA2, hits give low values 0.97 | S. cerevisiae deletion strains, locus YOR069W, strain VPS5, hits give low values 0.994 | S. cerevisiae deletion strains, locus YOR070C, strain gyp1, hits give low values 0.996 | S. cerevisiae deletion strains, locus YOR080W, strain dia2, hits give low values 1 | S. cerevisiae deletion strains, locus YOR083W, strain WHI5, hits give low values 1.02 | S. cerevisiae deletion strains, locus YOR106W, strain vam3, hits give low values 1.03 | S. cerevisiae deletion strains, locus YOR136W, strain idh2, hits give low values 1 | S. cerevisiae deletion strains, locus YOR144C, strain elg1, hits give low values 0.983 | S. cerevisiae deletion strains, locus YOR184W, strain ser1, hits give low values 0.995 | S. cerevisiae deletion strains, locus YOR231W, strain MKK1, hits give low values 0.987 | S. cerevisiae deletion strains, locus YOR265W, strain rbl2, hits give low values 1 | S. cerevisiae deletion strains, locus YOR270C, strain vph1, hits give low values 1.07 | S. cerevisiae deletion strains, locus YOR290C, strain snf2, hits give low values 0.971 | S. cerevisiae deletion strains, locus YOR316C, strain cot1, hits give low values 0.979 | S. cerevisiae deletion strains, locus YPL051W, strain arl3, hits give low values 1.02 | S. cerevisiae deletion strains, locus YPL078C, strain atp4, hits give low values 1.01 | S. cerevisiae deletion strains, locus YPL106C, strain sse1, hits give low values 1 | S. cerevisiae deletion strains, locus YPL240C, strain hsp82, hits give low values 1 | S. cerevisiae deletion strains, locus YPL256C, strain CLN2, hits give low values 0.984 | S. cerevisiae deletion strains, locus YPR119W, strain clb2, hits give low values 0.983 | S. cerevisiae deletion strains, locus YPR141C, strain kar3, hits give low values 0.972 | S. cerevisiae deletion strains, locus YPR163C, strain tif3, hits give low values 0.992 | S. cerevisiae deletion strains, locus YPR167C, strain met16, hits give low values 0.975 | S. cerevisiae deletion strains, strain wtn01, hits give low values 1.05 | S. cerevisiae strains, strain wild type, hits give low values 0.985
